Measured values as given in article PMC4336329 (PLoS ONE, 2015).
Hit rate of the full screen: of about 310,000 compounds, about 14,000 (4.5%) showed an effect of 50% or more. The effect is printed as a negative number. The entries come from a sample that favours strong results as a whole.

Biological target: human ether-à-go-go-related gene (hERG) potassium channel (human, UniProt Q12809)
Test: primary screen, population patch clamp on CHO cells stably expressing hERG; higher = less effect of the substance
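Further: peak tail current of the secondary pulse compared with the same well before compound.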

Chain of human ether-à-go-go-related gene (hERG) potassium channel (Q12809 whole entry, looked up): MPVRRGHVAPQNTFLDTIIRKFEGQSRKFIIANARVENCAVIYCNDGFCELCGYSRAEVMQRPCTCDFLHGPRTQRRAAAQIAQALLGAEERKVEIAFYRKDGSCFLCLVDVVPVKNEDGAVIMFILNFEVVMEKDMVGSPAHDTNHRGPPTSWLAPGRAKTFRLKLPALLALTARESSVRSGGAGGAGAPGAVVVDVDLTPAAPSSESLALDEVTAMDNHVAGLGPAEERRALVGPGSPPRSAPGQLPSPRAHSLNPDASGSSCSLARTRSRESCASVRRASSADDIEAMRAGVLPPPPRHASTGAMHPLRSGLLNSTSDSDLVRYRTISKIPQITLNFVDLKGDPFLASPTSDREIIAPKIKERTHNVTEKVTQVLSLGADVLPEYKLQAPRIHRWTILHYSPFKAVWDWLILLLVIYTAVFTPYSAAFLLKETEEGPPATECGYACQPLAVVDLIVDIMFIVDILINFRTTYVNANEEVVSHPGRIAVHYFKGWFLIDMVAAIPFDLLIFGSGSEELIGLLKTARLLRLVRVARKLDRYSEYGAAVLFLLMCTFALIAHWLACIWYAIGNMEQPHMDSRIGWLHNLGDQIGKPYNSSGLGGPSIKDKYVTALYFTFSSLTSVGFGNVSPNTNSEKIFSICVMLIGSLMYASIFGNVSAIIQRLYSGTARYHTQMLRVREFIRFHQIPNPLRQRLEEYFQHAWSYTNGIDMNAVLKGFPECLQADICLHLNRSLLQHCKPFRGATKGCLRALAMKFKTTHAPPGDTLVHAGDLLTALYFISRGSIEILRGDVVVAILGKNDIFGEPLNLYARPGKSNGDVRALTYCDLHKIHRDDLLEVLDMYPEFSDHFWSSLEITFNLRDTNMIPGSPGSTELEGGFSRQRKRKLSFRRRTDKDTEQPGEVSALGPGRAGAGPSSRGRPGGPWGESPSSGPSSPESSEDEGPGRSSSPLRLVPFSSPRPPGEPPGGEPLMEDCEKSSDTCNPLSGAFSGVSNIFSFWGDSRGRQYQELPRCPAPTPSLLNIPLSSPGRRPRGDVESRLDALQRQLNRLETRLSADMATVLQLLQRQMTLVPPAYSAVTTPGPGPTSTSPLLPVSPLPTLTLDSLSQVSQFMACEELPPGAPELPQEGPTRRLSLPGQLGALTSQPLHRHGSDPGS

| SMILES | hERG current change (%, negative = inhibition) at 10uM [%] |
| --- | --- |
| CCOC(=O)N1CCN(C(=O)CSc2nnc(CNC(=O)c3ccccc3F)o2)CC1 | 6.37 |
| O=C(Cc1ccccc1)NCC(=O)N1CCCCCC1 | 9.71 |
| N#Cc1ccc(S(=O)(=O)N2CCC(C(=O)N3CCN(Cc4ccc5c(c4)OCO5)CC3)CC2)cc1 | -74.2 |
| CCCN1C(=O)c2ccccc2NC1c1ccc(C)cc1 (centres unmarked) | -4.35 |
| CC(C)Cc1nnc(NC(=O)CN2C(=O)NC3(CC(C)CC(C)(C)C3)C2=O)s1 (centres unmarked) | -20.5 |
| COc1ccc(Br)cc1CNc1ccccc1.O=C(O)C(=O)O | 9.4 |
| COc1ccc(Nc2nnc(SCC3CCCO3)s2)cc1 (centres unmarked) | -5.7 |
| COC(=O)COc1ccc(/C=C2/NC(=O)N(CC(=O)OC)C2=O)cc1 | 12.3 |
| CCCCN(C)CCC(=O)Nc1ccc(C)cc1.Cl | -14.8 |
| CN(CCOc1ccc(Cl)cc1)C(=O)c1ccc(S(=O)(=O)N2CCOCC2)cc1 | -74.9 |
| C[n+]1c2n(c3ccccc31)N=C(c1ccc(Cl)cc1)CS2.[Br-] | -69 |
| Cc1nn(C)c(C)c1S(=O)(=O)N(CC(=O)NCCN1CCOCC1)c1ccc(C(C)C)cc1 | -2.41 |
| CC/C(=N/N=C(\CC)c1ccccc1)c1ccccc1 | 5.16 |
| O=C(CSc1ccccc1)NCC1(N2CCOCC2)CCCCC1 | -19 |
| CN(C)CCNc1oc(COc2cccc(Cl)c2)nc1C#N | -16.1 |
| Cc1ccc(C)c(S(=O)(=O)N2CCN(C(=O)CNC(=O)c3ccc4ccccc4c3)CC2)c1 | -28.1 |
| Cc1cccc(N2CCN(C(=O)CCS(=O)(=O)c3ccc4c(c3)oc(=O)n4C)CC2)c1C | -51.2 |
| COc1ccccc1N1CCN(C2CCC(C)CC2)CC1 (centres unmarked) | 4.87 |
| COc1cc(C(=O)NC(=S)Nc2nccs2)cc(OC)c1OC | 17.7 |
| O=C1N(Cc2cccc(Cl)c2)C[C@@H]2C[C@@H](c3ccc4nonc4c3)N3CCC[C@@]123 | -55.1 |
| CCN(CC)CCN1C(=O)c2ccccc2NC1c1ccc(N(C)C)cc1 (centres unmarked) | -46.6 |
| Cc1cccc(N(CC(O)CON=C2c3ccccc3-c3ccccc32)S(C)(=O)=O)c1 (centres unmarked) | 15.1 |
| CCCCCn1c(SCCN2CCOCC2)nc2c1c(=O)[nH]c(=O)n2C | -66.5 |
| C/C=C(\C)CN1CCC(n2nccc2NC(=O)CCc2ccccc2)CC1 | -28.9 |

| SMILES | hERG current change (%, negative = inhibition) at 10uM [%] |
| --- | --- |
| CCOc1ccc(NC(=O)CN2CCN(Cc3c(F)cccc3F)CC2)cc1 | -75.3 |
| CCc1ccc2c(CN3CCc4cc(OC)c(OC)cc4C3)cc(=O)oc2c1 | -66 |
| Cc1ccc(C)c(NC(=O)CN(C)C(=O)/C=C/c2ccco2)c1 | 15.7 |
| CCCc1ccc(C(=O)O/N=C(\N)c2ccccn2)cc1 | -0.642 |
| Cc1ccc(S(=O)(=O)N2CCCCC2)cc1NC(=O)CCc1nc2ccccc2c(=O)[nH]1 | -24.3 |
| COc1ccc(C(=O)NCc2ccc3c(c2)CCO3)cc1 | 7.15 |
| Cc1noc(C(C)C)c1C(=O)Nc1ccc(-c2nnc3n2CCCCC3)cc1 | -4.21 |
| O=C(CSc1nc2ccccc2[nH]1)NCCc1ccc(Cl)cc1 | -20.9 |
| CC(=O)c1cc2c(cc1N(C(=O)Cn1nnc3ccccc31)C(C(=O)NCCC(C)C)c1cccnc1)OCO2 (centres unmarked) | 8.92 |
| COC(=O)c1cccc(Oc2cccc(C(F)(F)F)c2)n1 | 13 |
| CC(C)NC(=O)CSc1nnc(-c2ccc(C(C)(C)C)cc2)n1C | -7.38 |
| Cc1nc2nc(C)c(CCC(=O)N3CCc4ccccc43)c(C)n2n1 | -63.5 |
| CCS(=O)(=O)NCC(c1cccnc1)N1CCN(c2ccc(OC)cc2)CC1 (centres unmarked) | -11.3 |
| O=C(N/N=C/c1ccncc1)c1ccc(OCc2ccccc2)cc1 | -0.12 |
| COc1ccc(C(C(=O)NC2CCCCC2)N(Cc2cccnc2)C(=O)c2snc(C(N)=O)c2N)cc1 (centres unmarked) | -11.8 |
| O=C(CNCCc1ccc(F)cc1)Nc1cc(F)ccc1F.O=C(O)C(=O)O | -19.9 |
| Cc1nn(C)c(C)c1NC(=O)CSc1nnc(C)n1-c1ccccc1 | -0.523 |
| Cl.OCCNCc1cc(Br)ccc1OCc1ccc(F)cc1 | -49.7 |
| CN1CCN(C(=O)c2cnn(-c3ccccc3)c2NC(=O)c2ccc(Br)cc2)CC1 | -81.4 |
| COc1ccc(-c2c(C(C)=O)c(C)nc3sc4c(=O)[nH]nnc4c23)cc1 | 8.95 |
| O=C(Nc1ccc(F)cc1)c1ccccc1S(=O)(=O)c1ccccc1[N+](=O)[O-] | -17.5 |
| CCOC(=O)C1CCN(CCC(=O)Nc2cccc(C)c2)CC1.Cl | -66.8 |
| CC(=O)N1N=C2C3CCN(CC3)C2C1c1ccc(Br)cc1 (centres unmarked) | 4.62 |
